Laboratory results: ChEMBL document CHEMBL4888484, “Replenishing the malaria drug discovery pipeline: Screening and hit evaluation of the MMV Hit Generation Library 1 (HGL1) against asexual blood stage Plasmodium falciparum ,using a nano luciferase reporter read-out” (2022)
In all, about 150,000 compounds went through this assay and about 540 (0.36%) showed an effect of 50% or more. For the sample, strong results were picked, then their nearest neighbours and some compounds at random.

tested on: Plasmodium falciparum; assay: Primary screen in NF54 nanoGlo assay, in single point, at 2uM, 72h; a lower Z score goes with more inhibition; type: functional, Erythrocyte; conditions: timepoint 72 hour

| SMILES | % Inhibition | Z score |
| --- | --- | --- |
| CC(C1CC1)n1cc(NC(=O)N2CCC(C(F)(F)F)C2(C)C)cn1 (stereo not drawn) | -10% | 1.23 |
| CCN(C(=O)c1nn(C)c2ccc(C)cc12)[C@H]1COC[C@@H]1O | 5% | -1 |
| COc1cc(Cl)c(C)cc1NC(=O)c1cc(=O)n(-c2ccc(C)cc2)[nH]1 | 53% | -6.9 |
| COc1cc(C)c2[nH]c3c(c(=O)c2c1)CN(CC(=O)Nc1ccc(F)c(C)c1)CC3 | 43% | -1.61 |
| CCN(C(=O)Cn1cc(-c2ccccc2)c2ncn(CC)c(=O)c21)c1ccccc1 | 78% | -9.77 |
| COc1nccc2c(NCc3cn(C(C)(C)C)nn3)cccc12 | 5% | -1 |
| CC[C@H](C)NC(=O)COc1ccc(Cl)cc1C(N)=O | -8% | 0.84 |
| Cc1ccccc1-n1c(=O)c2sccc2n(CC(=O)Nc2ccc(N(C)C)cc2)c1=O | 2% | -0.2 |
| Cc1nnc(OC2Cc3ccccc3C2)s1 | -7% | 1.07 |
| Cc1cnccc1NCCNCc1nc(C(C)C)cs1 | 6% | -0.58 |
| Cc1noc(C)c1CN1C[C@@H]2Oc3cc(F)ccc3C(=O)N(C)[C@@H]2C1 | 91% | -10.61 |
| Cc1nc(NC(=O)CC2=CCCCC2)n(C)n1 | 5% | -0.53 |
| CCc1noc(CCNC(=O)Nc2cc(C)nn2C2CCCCC2)n1 | -3% | 0.5 |
| COc1cc(CNC2CCCCCC2)ccc1OC[C@@H](O)CN1CCCCCC1 | 1% | -0.22 |
| CCC(=O)N1CCC(NCc2csc3ccccc23)C(CC)C1 (stereo not drawn) | -13% | 1.94 |
| N#Cc1nc2c(S(=O)(=O)c3ccccc3)c(N)n(Cc3ccc(Cl)cc3)c2nc1C#N | -16% | 2.57 |
| CCOc1ccc([C@@]2(O)CN3CCCCCC3=[N+]2c2ccc(C)cc2)cc1 | 1% | -0.19 |
| O=C(Nc1cc(Br)cc(C(F)(F)F)c1)c1ccnnc1 | -2% | 0.3 |
| COc1nccnc1-c1cc(O)cc(CC[C@H]2CCCCN2)c1 | -23% | 3.42 |
| Cc1ncsc1CN(C)[C@@H](C(=O)O)c1ccsc1 | 3% | -0.57 |
| Nc1c2c(-c3ccc(F)cc3)nc(NCCN3CCCCC3)nc2nn1-c1ccc(Cl)cc1 | -19% | 1.69 |
| Cc1ccc2[nH]c(-c3cc4n(n3)CCN(C(=O)N3CCN(C)CC3)C4)nc2c1 | -6% | 0.7 |
| COC(=O)c1ccc(C)c(NC(=O)c2cn(C)cn2)c1O | -2% | 0.17 |
| CCc1nc2cc(N3CCC(C(=O)Nc4ccc5c(c4)OCO5)CC3)cnc2nc1CC | 73% | -0.75 |
| COc1ccc(C(=O)N(Cc2ccc(OS(=O)(=O)c3ccc(F)cc3)cc2)C(C)C)c(OC)c1 | -14% | 1.5 |
| COc1ccc(F)cc1S(=O)(=O)N1CC2(C[C@H](CC(=O)NCC3CC3)CO2)C1 | -2% | 0.34 |
| CCC[N+]1(CC#C[C@@](O)(c2ccccc2)C(C)(CC)CC)CCCCC1 | 54% | -8.65 |

| SMILES | % Inhibition | Z score |
| --- | --- | --- |
| COc1ccc(CC(=O)N2CC3(C[C@H](N4CCCCC4)CO3)C2)cc1 | -5% | 0.75 |
| CC(C)n1ccnc1[C@H]1CCCN(C(=O)c2cnc3c(c2)CCCC3)C1 | 3% | -0.26 |
| CCCCCc1nc([C@H](C)N2CCN(C)CC2)n(-c2cc(C)ccn2)n1 | -3% | 0.42 |
| Cc1ccc(OS(=O)(=O)c2ccc3c(c2)NC(=O)CO3)c(Br)c1 | -5% | 0.38 |
| CCCCn1c(NC(=O)c2ccccc2)c(S(=O)(=O)c2ccc(C)cc2)c2nc3ccccc3nc21 | 0% | -0.03 |
| COc1cc(C(=O)Nc2ccc3sc(NC(=O)c4cc(OC)c(OC)c(OC)c4)nc3n2)cc(OC)c1OC | 101% | -16.35 |
| CN1C[C@@H](N)C[C@H]1c1nc(COc2ccc(F)cc2)nn1CC(F)(F)F | 1% | -0.2 |
| CCC[N+]1(CC#C[C@@](O)(c2ccccc2)C2(C)CCCC2)CCCCC1 | 51% | -4.55 |
| Clc1ccc(-c2nnc(-c3ccco3)c3nocc23)cc1 | 3% | -0.41 |
| Cn1nc(C2CCCC2)cc1NC(=O)c1ccc(OCC(=O)O)cc1 | 1% | -0.23 |
| CC1=NN(c2ccccc2)C(=O)C12Cc1ccc(Cl)cc1N1CCCCC12 (stereo not drawn) | 8% | -1.22 |
| Cc1cc(N(C)CCC2CC2)nc([C@H](C)N(C)CCC2CC2)n1 | 59% | -9.38 |
| NC(=O)[C@@H]1CCCN1S(=O)(=O)c1ccc2c(c1)CCC(=O)N2 | -13% | 1.82 |
| O=C(CCS(=O)(=O)c1ccccc1)N1CC[C@H](Oc2cc(C(F)(F)F)ccn2)C1 | -6% | 1.09 |
| CC1CN(C(CNCc2cnn(C)c2)c2cccs2)CCO1 (stereo not drawn) | -9% | 0.92 |
| O=C(CCn1nc2ccccn2c1=O)Nc1cnccc1Nc1ccc(F)cc1 | -25% | 4.76 |
| Cc1ccc(S(=O)(=O)c2cn(CC(=O)Nc3ccc(C)c(C)c3)c3nc(C)ccc3c2=O)cc1 | -12% | 1.24 |
| CCCCN1C(=O)[C@](NS(=O)(=O)c2ccc(NC(C)=O)cc2)(C(F)(F)F)C(C(C)=O)=C1C | -7% | 0.92 |
| O=C(c1nnn(-c2ccccc2Cl)c1-c1cccnc1)N1CCN(c2ccccc2)CC1 | -8% | 0.9 |
| CC(C)COC(=O)c1nc2ccccc2nc1Nc1ccc2c(c1)OCCO2 | 8% | -0.98 |
| CC(=O)N1CCC(N2CCC[C@H](C(=O)c3ccc4c5c(cccc35)CC4)C2)CC1 | -11% | 1.6 |
| Cc1ccncc1C(=O)N1CCCN(Cc2ccncc2)[C@H](c2ccccc2)CC(=O)NCC1 | -4% | 0.48 |
| CN(C)c1ccccc1NC(=O)Cn1ccc(=O)[nH]c1=O | -5% | 0.92 |
| O=C1Cc2cc(S(=O)(=O)Nc3ccccc3C(=O)NCc3ccco3)ccc2N1 | -32% | 3.76 |
| Cn1n[n+](CCCCC(Cl)(Cl)Cl)c2ccccc21 | 65% | -4.82 |
| CN1CC2(CCN(Cc3ccccc3OCCc3ccccc3)CC2)CC1=O | 0% | -0.02 |
| CCOc1ccc(NC(=O)C2CCN(c3c(C(=O)N(CC)CC)cnc4snc(C)c34)CC2)cc1 | 5% | -0.93 |

| SMILES | % Inhibition | Z score |
| --- | --- | --- |
| Cc1nn(-c2nc3ccccc3[nH]2)c(O)c1Cc1ccccc1 | 63% | -1.65 |
| CCc1cc(-c2cccc(C(=O)N3C[C@@H]4CC[C@H](C3)C(=O)N4)c2)nc(C)n1 | -4% | 0.67 |
| CCOC(=O)N1CCC(C)(CN2CCS(=O)(=O)C[C@@H](C)C2)CC1 | -13% | 1.46 |
| CCOC1CC(NC(C)C(=O)N(C)Cc2cccc(F)c2)C12CCCC2 (stereo not drawn) | 4% | -0.62 |
| Oc1ccc2ncccc2c1[C@@H](Nc1ccccn1)c1cccc(Br)c1 | 58% | -12.1 |
| Cc1cc(N)n(-c2ccc(-c3noc(-c4cc(C(C)C)on4)n3)cc2)n1 | 15% | -3.24 |
| O=C(Cn1nnc2ccccc21)N(Cc1nc(-c2ccccc2)cs1)C1(C(=O)Nc2ccc3c(c2)OCO3)CCCC1 | -7% | 0.77 |
| CCc1cc(NC(=O)Cc2ccc(OC)cc2)nn1-c1ccc(OC)cc1 | -2% | 0.3 |
| Oc1ccccc1CCN[C@H]1CCc2ccc(F)cc21 | 98% | -18.88 |
| Cc1ccc(-n2nc3c(=O)n([C@@H](C)C(=O)NCc4ccc(Cl)cc4)nc(C)c3c2C)cc1 | 10% | -1.13 |
| COCCCN(CCC(=O)NCCc1ccccc1)C(=O)c1cc(C)oc1C | 2% | -0.18 |
| COc1ccc(-c2cc3n(n2)C[C@@](C)(C(=O)NCc2ccccc2OC)N(c2ccc(C)cc2)C3=O)cc1 | -4% | 0.55 |
| Cc1ccccc1C(=O)N1[C@H](C(=O)NC2CC2)COC12CCN(C(=O)c1ccc(F)cc1)CC2 | -2% | 0.23 |
| Cc1nc(C(F)(F)F)c(CN(C)C[C@H]2CCOC2)s1 | -8% | 1.25 |
| CC(C)(C)n1nc2nc(N3CCCC3)nc(-c3ccc(F)c(Cl)c3)c2c1N | -2% | 0.26 |
| CNc1nc(N2C[C@H]3CC[C@@H](C2)N(C)C3=O)nc2c1CCC2 | 6% | -0.76 |
| C1=Cn2nc(/C=C/c3c[nH]c4ccccc34)nc2-c2ccccc2O1 | -30% | 3.55 |
| Cc1ccc2c(c1)CCCN2C(=O)c1ccoc1 | 4% | -0.72 |
| Cc1cccc2c(-c3cc(N)nc(N)n3)c[nH]c12 | 85% | -9.19 |
| CCCCNC(=O)N1CC[C@H](c2ccn[nH]2)C1 | -16% | 1.68 |
| CC[C@H](C)N1CC(=O)N(c2ccns2)C1=O | -14% | 2.59 |
| COc1ccc(OC)c2c(/C=C/c3c[nH]c4ccccc34)ccnc12 | -8% | 0.9 |
| Oc1nc(N2CCOC3(CCCC3)C2)ncc1F | 55% | -9.19 |
| O=S(=O)(c1ccccc1)N1CCC(OCCOc2cccnc2)CC1 | -7% | 1.14 |
| Cc1ccccc1C(=O)N1C(C(=O)NC(C)c2ccccc2)COC12CCN(C(=O)CC(C)(C)C)CC2 (stereo not drawn) | -5% | 0.47 |
